# Results filed as inconclusive are left out. The source made the active and inactive calls. The calls were made as follows: active = hit-call score of the fitted dose curve at least 0.9, where 1 is the maximum; inconclusive = response in the unintended direction; inactive = score below 0.9.
# Legend:
# [1] = target: human Peripheral-type Benzodiazepine Receptor (PBR), TSPO (gene 706) (UniProt P30536); assay: NVS_MP_hPBR: NovaScreen (NVS) Membrane Protein Assay for human Peripheral-type Benzodiazepine Receptor (PBR) (AID 2283331);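 also: hits reduce radioligand binding relative to DMSO baseline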
# Chain of human Peripheral-type Benzodiazepine Receptor (PBR), TSPO (gene 706) (P30536 whole entry, looked up): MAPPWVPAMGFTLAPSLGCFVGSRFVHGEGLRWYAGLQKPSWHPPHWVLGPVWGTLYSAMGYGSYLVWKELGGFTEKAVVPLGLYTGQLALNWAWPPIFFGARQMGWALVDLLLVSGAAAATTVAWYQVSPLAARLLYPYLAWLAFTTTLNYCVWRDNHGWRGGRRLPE
# Method in brief: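 Scintillation counts of filter-bound radioligand served as read-out after 1 h chemical dosing of human colonic membrane preparations. Activity was scored as signal loss against DMSO; initial duplicates at 25 uM, confirmatory concentration series afterward.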
# [2] = target: rat Peripheral-type Benzodiazepine Receptor (PBR), Tspo (gene 24230) (UniProt P16257); assay: NVS_MP_rPBR: NovaScreen (NVS) Membrane Protein Assay for rat Peripheral-type Benzodiazepine Receptor (PBR) (AID 2283335)
# Chain of rat Peripheral-type Benzodiazepine Receptor (PBR), Tspo (gene 24230) (P16257 whole entry, looked up): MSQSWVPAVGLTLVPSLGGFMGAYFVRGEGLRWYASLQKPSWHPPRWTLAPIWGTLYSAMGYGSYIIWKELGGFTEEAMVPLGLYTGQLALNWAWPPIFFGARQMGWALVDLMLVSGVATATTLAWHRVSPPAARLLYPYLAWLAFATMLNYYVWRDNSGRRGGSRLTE
# Method in brief: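 Radioligand displacement, rat kidney membrane prep, 1 h exposure, filter-based scintillation read; DMSO baseline, loss-of-signal scored. Primary screen at 25 uM in duplicate, actives followed up in concentration series.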
# [3] = target: Estrogen receptor (Homo sapiens) (UniProt P03372); assay: NVS_NR_hER: NovaScreen (NVS) Nuclear Receptor Binding Assay for human Estrogen Receptor (ER) (AID 2283348)
# Chain of Estrogen receptor (Homo sapiens) (P03372 whole entry, looked up, the tested form may be a part): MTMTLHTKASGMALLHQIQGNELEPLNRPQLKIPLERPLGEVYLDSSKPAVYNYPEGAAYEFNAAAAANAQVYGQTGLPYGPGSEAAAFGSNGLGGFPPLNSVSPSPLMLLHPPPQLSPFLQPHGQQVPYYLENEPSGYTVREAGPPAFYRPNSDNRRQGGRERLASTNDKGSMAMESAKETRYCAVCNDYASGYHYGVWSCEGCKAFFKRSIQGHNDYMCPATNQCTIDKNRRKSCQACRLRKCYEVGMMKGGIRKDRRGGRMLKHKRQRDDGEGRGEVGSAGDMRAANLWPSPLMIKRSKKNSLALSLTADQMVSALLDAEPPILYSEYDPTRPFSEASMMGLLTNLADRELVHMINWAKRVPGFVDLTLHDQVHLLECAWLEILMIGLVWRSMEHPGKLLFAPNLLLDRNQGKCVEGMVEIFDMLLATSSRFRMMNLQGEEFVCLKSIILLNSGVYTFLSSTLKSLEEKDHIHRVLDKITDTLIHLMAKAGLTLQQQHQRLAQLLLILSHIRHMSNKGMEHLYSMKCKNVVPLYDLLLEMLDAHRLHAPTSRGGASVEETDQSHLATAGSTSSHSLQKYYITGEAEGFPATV
# Method in brief: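 Scintillation signal from bound radioligand was measured 18 hours after chemical addition to cell-free MCF7 protein extracts, with DMSO as baseline. Activity was scored as signal loss; compounds ran first at 25 uM in duplicate.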
# [4] = target: Estrogen receptor (Homo sapiens) (UniProt P03372); assay: OT_ER_ERaERa_1440: Odyssey Thera (OT) 24-hour HEK293T Protein-Complementation Assay for Estrogen Receptor-alpha/-alpha Homodimer (AID 2283349);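 also: hits raise fluorescence above DMSO for agonists and antagonists alike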
# Method in brief: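 Protein-fragment complementation between two human ERα ligand-binding domains (aa 310-547) in stably transfected HEK293T cells was monitored after 24 h treatment, using fluorescence intensity relative to vehicle controls.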
# [5] = target: human Constitutive Androstane Receptor (CAR), NR1I3 (gene 9970) (UniProt Q14994); assay: NVS_NR_hCAR_Antagonist: NovaScreen (NVS) Nuclear Receptor Binding Assay for human Constitutive Androstane Receptor Antagonism (CAR) (AID 2283344)
# Chain of human Constitutive Androstane Receptor (CAR), NR1I3 (gene 9970) (Q14994 whole entry, looked up): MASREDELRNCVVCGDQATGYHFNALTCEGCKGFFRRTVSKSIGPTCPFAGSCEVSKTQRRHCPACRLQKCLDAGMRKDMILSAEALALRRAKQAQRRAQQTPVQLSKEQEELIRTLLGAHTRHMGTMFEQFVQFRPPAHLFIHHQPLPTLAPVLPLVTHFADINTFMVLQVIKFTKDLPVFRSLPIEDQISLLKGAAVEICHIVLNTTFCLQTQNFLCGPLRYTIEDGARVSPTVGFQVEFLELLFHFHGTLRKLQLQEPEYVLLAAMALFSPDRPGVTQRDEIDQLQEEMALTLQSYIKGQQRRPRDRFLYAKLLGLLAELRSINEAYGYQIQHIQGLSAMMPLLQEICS
# Method in brief: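 Cell-free TR-FRET binding read 1 h after dosing, antagonist mode; loss of signal versus DMSO baseline. Primary screen in duplicate at a single 25 uM; actives retested in concentration series.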
# [6] = target: human Androgen Receptor (AR), AR (gene 367) (UniProt P10275); assay: NVS_NR_hAR: NovaScreen (NVS) Nuclear Receptor Binding Assay for human Androgen Receptor (AR) (AID 2283332)
# Chain of human Androgen Receptor (AR), AR (gene 367) (P10275 whole entry, looked up): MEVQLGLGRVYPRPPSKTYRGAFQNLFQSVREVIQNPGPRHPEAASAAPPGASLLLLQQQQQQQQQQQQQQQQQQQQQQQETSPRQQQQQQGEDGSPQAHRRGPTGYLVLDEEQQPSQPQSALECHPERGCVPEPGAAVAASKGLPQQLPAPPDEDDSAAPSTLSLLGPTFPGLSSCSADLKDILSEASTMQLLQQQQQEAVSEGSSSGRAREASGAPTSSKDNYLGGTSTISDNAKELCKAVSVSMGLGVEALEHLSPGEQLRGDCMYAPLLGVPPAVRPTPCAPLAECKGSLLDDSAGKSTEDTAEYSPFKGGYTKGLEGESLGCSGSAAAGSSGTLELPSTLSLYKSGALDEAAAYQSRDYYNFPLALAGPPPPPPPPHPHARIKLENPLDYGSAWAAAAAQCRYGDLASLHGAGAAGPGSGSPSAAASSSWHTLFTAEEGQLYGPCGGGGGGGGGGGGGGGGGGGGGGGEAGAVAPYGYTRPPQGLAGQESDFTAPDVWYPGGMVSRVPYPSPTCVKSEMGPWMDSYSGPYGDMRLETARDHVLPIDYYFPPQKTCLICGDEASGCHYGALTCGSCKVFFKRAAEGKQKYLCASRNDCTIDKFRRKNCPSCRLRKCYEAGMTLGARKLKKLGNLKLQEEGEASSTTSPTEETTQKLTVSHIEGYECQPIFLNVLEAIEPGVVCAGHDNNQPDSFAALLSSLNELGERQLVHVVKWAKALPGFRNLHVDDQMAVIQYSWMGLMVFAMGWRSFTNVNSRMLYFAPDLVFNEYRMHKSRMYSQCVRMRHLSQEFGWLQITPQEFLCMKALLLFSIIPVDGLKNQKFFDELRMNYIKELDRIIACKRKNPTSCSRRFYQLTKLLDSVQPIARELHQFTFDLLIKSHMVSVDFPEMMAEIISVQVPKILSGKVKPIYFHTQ
# Method in brief: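 Radioligand competitive binding, scintillation read-out, in cell-free extract from LnCAP, measured 20 h after dosing. Screened first in duplicate at 25 uM, then concentration series for actives; activity fitted against DMSO.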
# [7] = target: Voltage-gated inwardly rectifying potassium channel KCNH2 (Homo sapiens) (UniProt Q12809); assay: NVS_IC_hKhERGCh: NovaScreen (NVS) Ion Channel Assay for human Potassium Channel ERG (KhERGCh) (AID 2283333)
# Chain of Voltage-gated inwardly rectifying potassium channel KCNH2 (Homo sapiens) (Q12809 whole entry, looked up): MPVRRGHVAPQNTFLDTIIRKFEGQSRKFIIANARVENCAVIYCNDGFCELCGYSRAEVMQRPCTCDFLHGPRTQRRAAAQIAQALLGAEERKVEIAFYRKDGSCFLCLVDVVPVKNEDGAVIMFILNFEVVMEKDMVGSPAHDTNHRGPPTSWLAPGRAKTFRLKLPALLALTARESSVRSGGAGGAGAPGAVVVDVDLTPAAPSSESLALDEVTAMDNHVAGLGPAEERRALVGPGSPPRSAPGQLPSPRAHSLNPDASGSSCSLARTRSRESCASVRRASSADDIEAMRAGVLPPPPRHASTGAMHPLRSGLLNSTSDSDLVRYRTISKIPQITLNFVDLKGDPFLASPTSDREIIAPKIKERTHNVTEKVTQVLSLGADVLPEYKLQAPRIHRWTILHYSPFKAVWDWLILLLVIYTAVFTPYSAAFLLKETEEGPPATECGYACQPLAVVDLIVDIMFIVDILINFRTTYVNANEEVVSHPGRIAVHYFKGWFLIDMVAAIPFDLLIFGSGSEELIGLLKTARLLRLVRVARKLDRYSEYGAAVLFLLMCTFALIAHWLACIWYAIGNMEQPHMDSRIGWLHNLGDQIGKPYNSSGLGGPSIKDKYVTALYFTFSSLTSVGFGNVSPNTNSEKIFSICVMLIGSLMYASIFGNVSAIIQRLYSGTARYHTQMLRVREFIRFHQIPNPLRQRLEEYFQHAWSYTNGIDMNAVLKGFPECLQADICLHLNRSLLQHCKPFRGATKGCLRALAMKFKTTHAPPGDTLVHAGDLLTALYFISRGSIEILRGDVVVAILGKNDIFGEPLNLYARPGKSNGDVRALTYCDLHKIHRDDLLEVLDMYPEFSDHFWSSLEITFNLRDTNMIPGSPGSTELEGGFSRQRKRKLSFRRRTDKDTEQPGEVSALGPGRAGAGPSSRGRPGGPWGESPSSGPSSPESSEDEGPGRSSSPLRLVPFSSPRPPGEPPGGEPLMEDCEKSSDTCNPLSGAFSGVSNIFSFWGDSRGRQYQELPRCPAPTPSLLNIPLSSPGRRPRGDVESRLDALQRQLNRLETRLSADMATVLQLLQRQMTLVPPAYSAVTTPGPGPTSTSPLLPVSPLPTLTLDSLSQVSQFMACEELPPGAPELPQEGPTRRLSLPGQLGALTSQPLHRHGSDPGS
# Method in brief: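 Cell-free radioligand competition binding on hERG protein extracted from CHO cells, read by filter-based scintillation counting 0.75 h after dosing. Primary screen at 25 uM in duplicate, actives followed in concentration series. Signal loss fitted versus DMSO.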
# [8] = system: guinea pig Histamine Receptor (H2), gene 100729734; assay: NVS_GPCR_gH2: NovaScreen (NVS) G Protein-Coupled Receptor Assay for guinea pig Histamine Receptor (H2) (AID 2283342)
# Method in brief: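 Radioligand displacement on guinea pig striatal membranes, 1 h after dosing, filter-based scintillation counting; loss of signal versus DMSO. Single-point screen at 25 uM in duplicate, then concentration-response up to 50 uM.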
structure (smiles),measurement,setting,value
CCN(CC)C(=O)c1cccc(C)c1,AC50,[1],20.1 µM (active)
same,AC50,[2],8.73 µM (active)
same,outcome,[3],inactive
same,outcome,[4],inactive
CCCCC(CC)COC(=O)c1ccccc1C(=O)O (stereo not drawn),AC50,[1],39.2 µM (active)
same,outcome,[2],inactive
same,outcome,[5],inactive
CCCCOC(=O)[C@@H](C)Oc1ccc(Oc2ccc(C(F)(F)F)cn2)cc1,outcome,[1],inactive
same,outcome,[2],inactive
same,outcome,[4],inactive
CSC(=O)c1cccc2nnsc12,outcome,[6],inactive
Cc1nn(C)c(Oc2ccccc2)c1C=NOCc1ccc(C(=O)OC(C)(C)C)cc1,outcome,[7],inactive
COC(=O)c1ccccc1C(=O)O,outcome,[8],inactive

# — PubChem BioAssay (EPA / NIEHS)
